From PubChem
Hits are enriched below; roughly 2.6% of the tested compounds scored in any of these assays.
Jurkat NFkB inh: inhibitors of the PMA/ionomycin-induced NF-kB reporter in Jurkat cells; PMA/ionomycin-induced NF-kB luciferase reporter, luminescence; inhibition, % at 4 µM; 0.53% of 330,000 active; AID 435003; in the data active = inhibition above about 50%
COUP-TFII inh: blocks human COUP-TFII nuclear receptor; inhibition, % at 8.6 µM; HEK293T NGFI-A luciferase reporter, luminescence; P24468; 0.7% of 370,000 active; AID 686940;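 active = inhibition above a per-plate cutoff, mean inhibition of test wells between control levels plus 3 SD, cut at about 38% in these data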;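 also: cells cotransfected with COUP-TFII expression vector driving the NGFI-A reporter; 0% = median of COUP-TF2 test wells and 100% = reporter-only cells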
Target sequence (P24468 whole entry, looked up): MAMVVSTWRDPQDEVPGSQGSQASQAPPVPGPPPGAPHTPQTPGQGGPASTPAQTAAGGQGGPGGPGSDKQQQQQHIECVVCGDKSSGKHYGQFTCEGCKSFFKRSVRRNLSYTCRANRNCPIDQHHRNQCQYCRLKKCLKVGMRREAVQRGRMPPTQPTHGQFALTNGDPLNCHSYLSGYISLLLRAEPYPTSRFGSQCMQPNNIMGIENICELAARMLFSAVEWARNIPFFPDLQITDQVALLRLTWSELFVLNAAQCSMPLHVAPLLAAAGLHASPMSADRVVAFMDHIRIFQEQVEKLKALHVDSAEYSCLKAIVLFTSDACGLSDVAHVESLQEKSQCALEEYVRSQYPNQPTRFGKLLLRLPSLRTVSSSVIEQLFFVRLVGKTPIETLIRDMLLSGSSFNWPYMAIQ
697 NFkB inh: lowers PMA/ionomycin-induced NF-kB signal in 697 B cells; 697 B-cell NF-kB luciferase reporter, 16 h; inhibition, % at 4 µM; 0.33% of 330,000 active; AID 435022; in the data active = inhibition above about 35%
Gli-Sufu antag: antagonists of Gli-Sufu signaling; inhibition, % at 5 µM; Sufu-KO-LIGHT fibroblasts, Gli luciferase reporter luminescence; 0.74% of 340,000 active;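 active = inhibition above about 55%, limit read from the data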;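 also: 0% = DMSO-treated cells and 100% = wells with medium but no cells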
H9c2 TAG inh: inhibitors of triacylglycerol accumulation | AID 651582 | 0.66% of 230,000 active | H9c2 cells, Nile Red lipid (TAG) fluorescence; cells loaded with 200 µM oleic acid | inhibition, % at 12.5 µM;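 active = pattern-corrected inhibition of lipid staining of at least 50% with the nuclear-stain viability signal not falling by more than 50%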;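 also: 0% = DMSO wells and 100% = triacsin C control wells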
Cardio protect: modulators protecting cardiomyocytes from myocardial damage | protection from H2O2 cell death, % at 20 µM | 0.63% of 360,000 active | H9c2 cardiomyocytes, H2O2 injury protection, ATPLite, 2 h | AID 588492;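 active = compounds giving at least 50% protection of heart cells from peroxide-induced death in the single-dose screen, raw or plate-pattern-corrected value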;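 also: 0% = DMSO wells with peroxide and 100% = DMSO wells without peroxide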
Gli antag conf: confirmation of Gli-SUFU pathway antagonists; Sufu-KO-LIGHT cells, Gli luciferase reporter, luminescence; 40% of 2,500 active; AID 602428; inhibition, % at 5 µM; shares compounds with Gli-Sufu antag;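 active = mean inhibition at 5 µM reaching about 45%, limit read from the data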;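 also: plate controls were DMSO-treated cells for no effect and wells lacking cells for full effect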
SufuKO cytotox: cytotoxic in Gli-SUFU antagonist counter-screen; shares compounds with Gli-Sufu antag; Sufu-KO-LIGHT cells cytotoxicity, ATP luminescence; cytotoxicity, % at 5 µM; 32% of 2,500 active;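 active = mean cytotoxicity at 5 µM above about 25%, limit read from the data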;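 also: cells exposed to compound overnight for roughly 16 to 18 hours; plate controls were DMSO wells with cells for no effect and medium without cells for full effect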
Wnt3a cs: inhibits Wnt3a reporter, counter-screen for Gli-SUFU antagonists; AID 651995; inhibition, % at 6.25 µM; Wnt-LIGHT cells, Wnt3a-driven luciferase reporter, luminescence; 20% of 2,500 active; shares compounds with Gli-Sufu antag;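 active = mean inhibition above about 25%, limit read from the data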
Numbers without * were called inactive; . = no result shown.

SMILES | Jurkat NFkB inh | COUP-TFII inh | 697 NFkB inh | Gli-Sufu antag | H9c2 TAG inh | Cardio protect | Gli antag conf | SufuKO cytotox | Wnt3a cs
Cc1ccc(-c2c[n+](CC(=O)OCc3ccccc3)c3n2CCC3)cc1 | 15 | -5 | -12 | 2 | . | -8 | . | . | .
O=C(O)c1ccccc1C(=O)N1CCN(c2cccc(Cl)c2)CC1 | -5 | -3 | 21 | 4 | 14 | 15 | . | . | .
Cc1ccccc1C(=O)OCC(=O)Nc1cccc(S(=O)(=O)N2CCCCC2)c1 | . | 12 | . | . | -12 | -26 | . | . | .
NC(=O)c1c(N)[nH]c(C(=O)c2ccccc2)c1-c1ccccc1 | . | 9 | . | . | . | . | . | . | .
CCC(C)(C)NC(=O)C(c1ccccc1Cl)N(C(=O)CCC(=O)Nc1cc(C)on1)c1ccc(NC(C)=O)cc1 (stereo not drawn) | -17 | 7 | 5 | 54 | . | -10 | 10 | 28* | -19
CC(C)(C)C(=O)Nc1cc(S(=O)(=O)N2CCCCC2)ccc1N1CCCCC1 | 12 | 17 | 8 | 55 | -17 | -18 | 27 | 0 | -18
Cc1ccc(NC(=O)CSc2nnc(-c3cc(-c4ccc(Cl)cc4)n[nH]3)n2N)cc1 | . | -8 | . | . | . | . | . | . | .
CCC1CCCCN1CCCNC(=O)Cn1c(=O)c2cccn2c2cccnc21 (stereo not drawn) | -16 | -11 | -59 | 69* | . | -2 | 24 | 2 | 15
CC(C)(C)C(=O)NC(=S)Nc1ccccc1C(=O)NC1CCCCC1 | 8 | -3 | -14 | 76* | -4 | -6 | 21 | 46* | -21
O=C(CCC1CCCCC1)Nc1cccnc1 | -25 | 1 | 4 | 56* | 6 | -10 | 19 | -9 | -22
COc1ccc(CN(C2CCCC2)S(=O)(=O)c2ccc(-n3cnnn3)cc2)cc1 | 8 | 15 | -10 | 58* | 15 | -7 | 14 | 11 | 1
COC(=O)CN1CCN(C(=O)c2csc3ccccc23)CC1 | . | 14 | . | . | . | . | . | . | .
O=C1N2Cc3ccccc3C2CS(=O)(=O)N1Cc1ccccc1 (stereo not drawn) | . | -14 | . | . | . | . | . | . | .
c1ccc(-c2c[n+]3c(n2-c2ccccc2)SCC3)cc1 | 11 | 16 | -38 | 59* | -13 | -12 | 58* | 17 | 14
Cc1nn(C)c(C)c1CN(C)C(=O)c1nn2c(c1Br)NC(c1cccs1)CC2C(F)(F)F (stereo not drawn) | 6 | 12 | 11 | 12 | . | 0 | . | . | .
O=C(NC(=S)Nc1ccccc1Cl)c1cnn2c(C(F)(F)F)cc(C(F)(F)F)nc12 | 17 | 15 | -28 | 56* | 14 | -2 | 27 | 11 | -15
Cn1c(=O)c2c(nc(NCCOc3ccc(C(C)(C)C)cc3)n2C)n(C)c1=O | 35 | -6 | -28 | 64* | . | -15 | 47* | 8 | 7
CSCCC(NC(=O)c1cccc(S(=O)(=O)N2CCOCC2)c1)C(=O)Nc1ccc(F)cc1 (stereo not drawn) | 7 | -2 | 7 | 68* | . | 1 | 17 | 3 | -19
CCc1c(C)nc2ncnn2c1NCCc1ccc(OC)c(OC)c1 | 25 | 23 | -23 | 17 | . | -5 | . | . | .
C=C(C)Cn1c(CN(C)Cc2ccccc2)nc2c1c(=O)n(C)c(=O)n2C | 21 | -17 | -24 | 58* | . | -6 | 25 | 38* | -8
CCCC(=O)N1CCN(S(=O)(=O)c2cc(Cl)ccc2OC)CC1 | -1 | -8 | 0 | 55* | -17 | -6 | 5 | 11 | -3
O=C1C(NC(=O)N2c3ccccc3C=Cc3ccccc32)CCCCN1Cc1cccc(C(F)(F)F)c1 (stereo not drawn) | . | 23 | . | . | . | . | . | . | .
CC[C@H]1C=C[C@@H](C(=O)NS(=O)(=O)c2ccc(C)cc2)N(C(C)=O)C1 | . | 8 | . | . | . | . | . | . | .
CCN(CC)C(=O)c1ccc(S(=O)(=O)N2CCC(c3nc4ccccc4s3)CC2)cc1 | 33 | 11 | -22 | 59* | . | -16 | 42 | 10 | 3
CCC(C)N(Cc1ccc(OC)cc1OC)S(=O)(=O)c1cc(Br)ccc1Br (stereo not drawn) | . | 13 | . | . | . | . | . | . | .
SMILES | Jurkat NFkB inh | COUP-TFII inh | 697 NFkB inh | Gli-Sufu antag | H9c2 TAG inh | Cardio protect | Gli antag conf | SufuKO cytotox | Wnt3a cs
Cc1ccc2sc(NC(=O)CSc3nc(C)cc(C)c3C#N)nc2c1 | -128 | -61 | -67 | -93 | . | -16 | . | . | .
Cc1ccccc1COC(=O)CNC(=O)c1sc2ccccc2c1Cl | 4 | 13 | 7 | 65* | -8 | -5 | 21 | 10 | -1
Cc1ccccc1C(=O)N1CCN(c2ccccn2)CC1 | 16 | 3 | 17 | -15 | . | 9 | . | . | .
COC(=O)c1cc2c(c3c4cc(F)ccc4n(S(=O)(=O)c4cccc(C)c4)c13)C(=O)N(Cc1ccc(C(F)(F)F)cc1)C2 | . | 18 | . | . | . | . | . | . | .
COc1ccc(C2Nc3ccccc3C(=O)N2Cc2ccc(C)o2)cc1COc1c(C)cccc1C (stereo not drawn) | . | -11 | . | . | . | . | . | . | .
COCCCN1C(=O)[C@H](CC(=O)NCC2CCCCC2)[C@]2(C(=O)OC)CCCCC=C12 | . | -11 | . | . | . | . | . | . | .
Cc1nc(N2CCN(c3ccccn3)CC2)c2c(C)c(C(=O)Nc3ccc(F)cc3F)sc2n1 | 6 | -27 | -3 | 3 | -45 | 7 | . | . | .
CCCN(CCC)CCNC(=O)c1cc2c(=O)n(C)c3ccccc3c2n1C | -26 | -8 | -3 | 63* | 9 | 35 | 38 | 8 | -71
COc1ccc(F)cc1COc1nc(C)nc2ccccc12 | -10 | -4 | 6 | 61* | . | 1 | 19 | 9 | 11
c1ccc(-c2c[nH]c3cccc(-c4cc5ccccc5o4)c23)cc1 | . | 9 | . | . | . | . | . | . | .
CCOCCCNC(=S)N1C2CCC1CC(NC(=O)Nc1ccc(C(=O)OCC)cc1)C2 (stereo not drawn) | -6 | 6 | -10 | 70* | 6 | -3 | 9 | 31* | -12
Cc1ccc(-c2nn(C)c(=O)c3ccccc23)cc1S(=O)(=O)N1CCOCC1 | 13 | -2 | 14 | 51 | . | 7 | 22 | 20 | 16
CN1CCN(C(c2ccc(F)cc2)c2ccc3cccnc3c2O)CC1 (stereo not drawn) | . | . | . | 5 | . | 18 | . | . | .
COc1cccc(OC)c1C1=CC(=O)C[C@H](c2ccc3c(c2)OCO3)C1 | -5 | 6 | -11 | 4 | -13 | 5 | . | . | .
C/C(=N/NC(=O)c1ccccn1)c1ccncc1 | -44 | -10 | -26 | 3 | . | 2 | . | . | .
CCOc1ccc(CN(C)CC(=O)Nc2ccc3c(c2)CCC3)cc1OC | -5 | -1 | -2 | 53 | -7 | -9 | 24 | 22 | -30
c1nc(NCC2CC2)c2cc(-c3ccc4c(c3)OCO4)ccc2n1 | . | -22 | . | . | . | . | . | . | .
CC(=O)CC[C@H]1CC[C@]2(CCCN(C(=O)C3CCCCC3)C2)O1 | . | -15 | . | . | . | . | . | . | .
COc1cccc(C(=O)Oc2ccc(/C=N/NC(=O)c3ccncc3)cc2OC)c1 | -4 | -13 | -15 | -49 | . | 18 | . | . | .
